Source: PubChem BioAssay
Only some compounds are listed: those with a hit (about 3.5% of all), similar ones and a draw of the others.
MITF inh: inhibitors of human MITF. 0.91% of 650,000 active. AlphaScreen MITF homodimerization, bead proximity signal. inhibition, % at 2.6 µM. O75030; in the data active = inhibition above about 50%;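 also: 0% = vehicle wells with protein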
FBW7 act: activators of human E3 ligase FBW7; Q969H0; AlphaScreen FBW7–phospho-cyclin E peptide binding, activator screen; normalized activity (activation), % at 26.1 µM; 0.13% of 650,000 active; in the data active = normalized activity above about 1.9%;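 also: purified mutant Fbw7 with reduced substrate affinity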
TEAD-YAP block: TEAD-YAP interaction inhibition; HEK-TIYL cells, TEAD-Gal4/YAP UAS-luciferase luminescence; inhibition, % at 9.12 µM; 1.4% of 640,000 active; AID 1259422; in the data active = inhibition above about 32%;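 also: 0% = median of test compound wells and 100% = reference inhibitor wells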
GPR151 ag: activators of human GPR151; Q8TDV0; PathHunter beta-arrestin GPR151 cells, luminescence; activation, % at 11.2 µM; 1% of 650,000 active; AID 1508602; in the data active = activation above about 4.9%;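 also: 0% = median of compound wells and 100% = cells with positive control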
Target sequence (Q8TDV0 whole entry, looked up): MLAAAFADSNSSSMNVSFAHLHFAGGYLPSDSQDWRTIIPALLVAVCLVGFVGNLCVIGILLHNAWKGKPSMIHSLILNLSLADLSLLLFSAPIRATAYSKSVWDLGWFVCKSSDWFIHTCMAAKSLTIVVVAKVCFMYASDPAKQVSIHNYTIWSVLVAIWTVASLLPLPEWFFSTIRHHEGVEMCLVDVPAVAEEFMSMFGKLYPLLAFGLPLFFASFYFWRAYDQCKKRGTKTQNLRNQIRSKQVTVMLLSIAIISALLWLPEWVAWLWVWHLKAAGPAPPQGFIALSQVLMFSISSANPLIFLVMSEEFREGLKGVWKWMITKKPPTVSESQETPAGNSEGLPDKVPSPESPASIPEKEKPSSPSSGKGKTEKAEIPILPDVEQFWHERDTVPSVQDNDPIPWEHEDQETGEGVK
GPR151 confirm: human GPR151 activation, confirmation screen; activation, % at 11.2 µM; AID 1508609; 6,700 tested, under 10 active; GPR151 PathHunter beta-arrestin cells, luminescence, 90 min; % of EA-reagent control over plate median; shares compounds with GPR151 ag;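 active = mean percent activation across replicates above the confirmation screen cutoff of 4.91%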
GPR119 ag: GPR119 activation, counter-screen for GPR151 activators; AID 1508611; shares compounds with GPR151 ag; 0.3% of 6,700 active; activation, % at 11.2 µM; GPR119 PathHunter beta-arrestin cells, luminescence, 90 min; 0 = compound-well median, 100 = enzyme-acceptor control;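 active = mean percent activation in the counterscreen above 29.09%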;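 also: counterscreen on off-target GPR119 to flag nonselective hits from the GPR151 activator screen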
* marks the source's active call; other numbers are inactive results; . = not tested or not shown.

SMILES	MITF inh	FBW7 act	TEAD-YAP block	GPR151 ag	GPR151 confirm	GPR119 ag
Cc1sc(NC(=O)c2cc3ccccc3oc2=O)nc1-c1ccc(Br)cc1	-2	0	-6	7.4*	2	-2
COc1ccc(S(=O)(=O)N(C)C)c(Cl)c1Cl	1	0	-43	16*	1	9
COc1cc(C(=O)OCC2CC(c3ccccc3)=NO2)cc(OC)c1OC (stereo not drawn)	3	0	3	5.4*	-1	-10
Nn1c(SCC(=O)Nc2cccc(F)c2)nnc1-c1ccc(Cl)cc1	-6	0	1	6.2*	0	2
Cc1nc2c3ccccc3nc(NNC(=O)CCC(=O)NCCN3CCOCC3)n2n1	-6	0	-5	-1	.	.
CCNC(=O)N1CCC(C(=O)NC(c2ccc(F)cc2)c2ccccn2)CC1 (stereo not drawn)	15	0	-3	0	.	.
CCC(C)(C)NC(=O)C1CCN(S(=O)(=O)c2ccc(F)cc2)CC1	1	0	0	0	.	.
Cc1cnc(-c2ccc(N3CCOCC3)nc2)nc1NCc1ccccc1	8	0	-33	5	.	.
Nc1nc(SCc2cn3cc(Br)ccc3n2)n[nH]1	10	0	-8	7.6*	0	-6
COc1ccc2c(c1)c(C(=O)O)c(C)n2CCc1ccc(OC)c(OC)c1	7	0	-11	5.6*	1	2
OC(CNCCCN1CCOCC1)COC(c1ccc(F)cc1)c1ccc(F)cc1 (stereo not drawn)	36	0	-1	-1	.	.
Cc1cc(NC(=O)Cn2cnc([N+](=O)[O-])n2)nn1CC(=O)NCc1ccco1	0	0	1	5.5*	-1	-11
c1cncc(-c2cc(NCCCn3ccnc3)nc(-c3ccncc3)n2)c1	32	-1	11	-1	.	.
C=C1c2ccc(C)cc2NC(=O)N1CC	-17	0	7	0	.	.
CCc1ccccc1-n1c(SCC(=O)Nc2nccs2)nnc1-c1ccccn1	7	0	22	1	.	.
COc1ccccc1-c1cc(NC(=NCc2ccco2)SC)n[nH]1	9	0	50*	6.4*	1	1
N#Cc1ccccc1CN1CCC(Oc2cccc(-c3cccnc3)c2)CC1	1	0	8	5.2*	-1	7
COc1ccc(C2CC(c3c(-c4ccccc4)c4cc(Br)ccc4[nH]c3=O)=NO2)cc1 (stereo not drawn)	-11	0	1	8.4*	0	-7
CN1CCN(C(=O)c2ccc(-c3nc(NCc4nc5ccccc5[nH]4)c4ncn(C5CCCCC5)c4n3)cc2)CC1	15	0	5	0	.	.
CSc1ccc(S(=O)(=O)Nc2ccc(S(=O)(=O)N3CCOCC3)cc2)cc1	0	0	-2	5.8*	0	4
COc1cccc(C=O)c1OC/C=C/c1ccccc1	-8	0	4	3	.	.
O=C(NNS(=O)(=O)c1cccc([N+](=O)[O-])c1)c1ccc(F)cc1	1	0	-10	2	.	.
COc1ccc(/C=N\NC(=O)c2cnccn2)cc1OCc1ccccc1	12	0	5	5.8*	0	17
Cc1ccccc1NC(C)C(=O)N/N=C/c1ccc(O)cc1O (stereo not drawn)	29	0	22	0	.	.
C=CCn1c(=O)c2ccccc2n2c(SCC(=O)Nc3ccccc3C(=O)OC)nnc12	-7	0	1	5.0*	0	-6
SMILES	MITF inh	FBW7 act	TEAD-YAP block	GPR151 ag	GPR151 confirm	GPR119 ag
O=C(OC(C(=O)c1ccccc1)c1ccccc1)c1ccc(Oc2c(Cl)cccc2[N+](=O)[O-])cc1 (stereo not drawn)	22	0	-7	0	.	.
Cc1ccc(CN=Cc2c(NCc3ccc(C)cc3)nc3ccccn3c2=O)cc1	1	0	-16	5.3*	0	-1
O=C1CCCCC1Oc1cc(O)c2c(=O)cc(-c3ccccc3)oc2c1 (stereo not drawn)	5	0	-7	7.0*	1	22
CCCN1C(=S)NC2c3ccccc3OC1(C)C2C (stereo not drawn)	11	0	-1	7.5*	1	9
COCCCC1CCN(Cc2nc(-c3ccccn3)no2)CC1	-3	0	-9	6.7*	0	0
Cc1ccc(OCCOCCn2cnc3ccccc3c2=O)c(Cl)c1	-7	0	-15	0	.	.
